Key:
Test in all cases: DAPPL (digital affinity profiling via proximity ligation, sequencing); 10 mM Tris-HCl pH 7.5, 50 mM NaCl, 1 mM DTT, 4% glycerol, room temperature, 30 min; GST-TFs on glutathione beads, 16-mer random dsDNA library, 0.1% formaldehyde crosslink after washing; high values mean tight binding
[1] = target: T1, FLI1 (Homo sapiens, UniProt Q01543 1-452); settings: protein: recombinant; tags: N-terminal GST; dsDNA, one strand shown
T1 sequence: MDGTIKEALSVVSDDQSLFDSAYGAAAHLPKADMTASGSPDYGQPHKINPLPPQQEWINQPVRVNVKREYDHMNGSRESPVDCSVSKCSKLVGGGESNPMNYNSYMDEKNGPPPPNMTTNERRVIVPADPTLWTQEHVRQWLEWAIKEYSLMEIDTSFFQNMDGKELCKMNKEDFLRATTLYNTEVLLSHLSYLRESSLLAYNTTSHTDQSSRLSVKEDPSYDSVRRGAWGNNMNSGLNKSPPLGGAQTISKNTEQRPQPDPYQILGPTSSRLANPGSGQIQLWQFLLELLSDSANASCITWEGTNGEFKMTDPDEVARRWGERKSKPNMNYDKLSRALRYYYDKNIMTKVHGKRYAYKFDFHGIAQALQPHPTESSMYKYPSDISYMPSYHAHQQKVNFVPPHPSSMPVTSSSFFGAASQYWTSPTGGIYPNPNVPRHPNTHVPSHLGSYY
Summary of the method: (§1)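 Binding signal is each hexamer's read frequency for a factor divided by its frequency in the tag-only sample. The factors were GST-fused human transcription factors from yeast, captured on glutathione beads, DNA-barcoded and pooled with that sample. Pools were incubated with 200 nmole of a random double-stranded 16-mer DNA library in Tris/NaCl/DTT/glycerol buffer at room temperature for 30 min, then washed, crosslinked with 0.1% formaldehyde, proximity-ligated with BsaI/T4 ligase (1 h, 37 °C), PCR-amplified and sequenced on an Illumina NextSeq500.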

[2] = target: T2, ELK1 (Homo sapiens, UniProt P19419 1-428); settings: protein: recombinant; tags: N-terminal GST; dsDNA, one strand shown
T2 sequence: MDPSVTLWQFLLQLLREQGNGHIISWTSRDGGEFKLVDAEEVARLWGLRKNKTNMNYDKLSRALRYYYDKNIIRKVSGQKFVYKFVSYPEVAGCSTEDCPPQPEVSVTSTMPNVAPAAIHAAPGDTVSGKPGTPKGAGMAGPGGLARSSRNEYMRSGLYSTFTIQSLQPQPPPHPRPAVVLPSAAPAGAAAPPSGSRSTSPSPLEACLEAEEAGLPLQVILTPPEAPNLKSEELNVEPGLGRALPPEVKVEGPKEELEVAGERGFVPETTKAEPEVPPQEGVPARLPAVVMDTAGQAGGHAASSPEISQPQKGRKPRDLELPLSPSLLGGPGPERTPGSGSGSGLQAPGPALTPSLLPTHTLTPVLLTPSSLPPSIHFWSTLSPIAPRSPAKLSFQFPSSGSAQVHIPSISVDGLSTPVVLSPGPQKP
Summary of the method: as §1

[3] = target: T3, GABPA (Homo sapiens, UniProt Q06546 1-454); settings: protein: recombinant; tags: N-terminal GST; dsDNA, one strand shown
T3 sequence: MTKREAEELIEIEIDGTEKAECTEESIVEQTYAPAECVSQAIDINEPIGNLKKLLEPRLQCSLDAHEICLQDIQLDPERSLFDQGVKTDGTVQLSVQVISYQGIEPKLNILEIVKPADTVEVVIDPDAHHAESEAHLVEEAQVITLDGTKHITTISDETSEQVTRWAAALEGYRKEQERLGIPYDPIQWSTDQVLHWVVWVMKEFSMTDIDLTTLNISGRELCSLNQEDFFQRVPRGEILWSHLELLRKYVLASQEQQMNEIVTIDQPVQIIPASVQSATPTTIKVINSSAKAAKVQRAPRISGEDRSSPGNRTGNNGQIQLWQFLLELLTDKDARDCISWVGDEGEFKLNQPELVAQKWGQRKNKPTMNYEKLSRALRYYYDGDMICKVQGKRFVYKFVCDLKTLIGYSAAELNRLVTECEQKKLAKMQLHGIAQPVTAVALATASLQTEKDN
Summary of the method: as §1

[4] = target: T4, ERG (Homo sapiens, UniProt P11308 1-479); settings: protein: recombinant; tags: N-terminal GST; dsDNA, one strand shown
T4 sequence: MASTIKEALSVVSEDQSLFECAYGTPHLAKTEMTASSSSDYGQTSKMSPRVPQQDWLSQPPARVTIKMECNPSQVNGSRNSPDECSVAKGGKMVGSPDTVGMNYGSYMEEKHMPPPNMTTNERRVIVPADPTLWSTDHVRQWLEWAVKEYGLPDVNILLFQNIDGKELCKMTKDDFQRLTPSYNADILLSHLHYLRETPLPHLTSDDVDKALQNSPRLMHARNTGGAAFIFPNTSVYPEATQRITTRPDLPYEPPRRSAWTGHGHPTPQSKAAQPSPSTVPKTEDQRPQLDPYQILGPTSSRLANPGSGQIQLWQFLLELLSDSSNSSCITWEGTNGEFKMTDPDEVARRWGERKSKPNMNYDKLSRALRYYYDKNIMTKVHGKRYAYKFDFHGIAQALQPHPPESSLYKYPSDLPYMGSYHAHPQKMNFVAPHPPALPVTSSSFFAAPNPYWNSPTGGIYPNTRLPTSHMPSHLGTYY
Summary of the method: as §1

[5] = target: ELF1 (Homo sapiens, UniProt P32519 1-619); settings: protein: recombinant; tags: N-terminal GST; dsDNA, one strand shown
Sequence of ELF1 (P32519 whole entry): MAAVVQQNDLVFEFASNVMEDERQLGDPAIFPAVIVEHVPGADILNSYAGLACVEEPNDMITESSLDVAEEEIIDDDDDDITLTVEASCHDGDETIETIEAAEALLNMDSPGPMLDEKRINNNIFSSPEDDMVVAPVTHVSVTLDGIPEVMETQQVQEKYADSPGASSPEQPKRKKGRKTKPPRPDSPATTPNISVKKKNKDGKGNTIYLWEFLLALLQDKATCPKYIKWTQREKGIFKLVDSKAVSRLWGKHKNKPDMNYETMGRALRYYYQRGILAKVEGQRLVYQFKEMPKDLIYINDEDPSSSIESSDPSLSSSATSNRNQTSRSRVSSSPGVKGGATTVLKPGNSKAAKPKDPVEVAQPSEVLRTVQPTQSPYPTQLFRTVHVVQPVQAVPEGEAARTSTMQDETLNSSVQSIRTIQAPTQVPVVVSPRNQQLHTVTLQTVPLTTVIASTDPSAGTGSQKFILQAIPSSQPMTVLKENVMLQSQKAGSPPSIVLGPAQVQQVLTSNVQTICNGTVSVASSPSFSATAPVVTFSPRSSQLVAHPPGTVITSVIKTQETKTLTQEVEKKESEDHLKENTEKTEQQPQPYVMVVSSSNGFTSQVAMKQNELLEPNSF
Summary of the method: as §1

[6] = target: T5, EHF (Homo sapiens, UniProt Q9NZC4 1-300); settings: protein: recombinant; tags: N-terminal GST; dsDNA, one strand shown
T5 sequence: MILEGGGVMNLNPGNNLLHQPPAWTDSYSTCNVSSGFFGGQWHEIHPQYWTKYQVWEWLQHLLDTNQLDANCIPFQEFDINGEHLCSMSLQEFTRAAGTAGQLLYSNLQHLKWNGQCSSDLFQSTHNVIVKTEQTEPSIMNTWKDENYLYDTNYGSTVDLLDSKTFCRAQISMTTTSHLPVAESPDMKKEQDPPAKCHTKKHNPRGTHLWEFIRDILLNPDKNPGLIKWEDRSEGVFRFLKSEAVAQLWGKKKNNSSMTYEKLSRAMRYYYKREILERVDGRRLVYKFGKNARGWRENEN
Summary of the method: as §1

[7] = target: SPI1 (Homo sapiens, UniProt P17947 1-270); settings: protein: recombinant; tags: N-terminal GST; dsDNA, one strand shown
Summary of the method: as §1

[8] = target: SPIB (Homo sapiens, UniProt Q01892 1-262); settings: protein: recombinant; tags: N-terminal GST; dsDNA, one strand shown
Sequence of SPIB (Q01892 whole entry): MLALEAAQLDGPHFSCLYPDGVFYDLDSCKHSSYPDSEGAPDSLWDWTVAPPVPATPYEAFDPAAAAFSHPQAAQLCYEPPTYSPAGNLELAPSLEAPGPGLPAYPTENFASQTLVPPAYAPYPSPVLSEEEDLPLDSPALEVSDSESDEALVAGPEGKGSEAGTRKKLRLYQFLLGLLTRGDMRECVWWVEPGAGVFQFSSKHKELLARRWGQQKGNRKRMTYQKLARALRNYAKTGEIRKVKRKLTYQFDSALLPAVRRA
Summary of the method: as §1

[9] = target: T6, ELK3 (Homo sapiens, UniProt P41970 1-407); settings: protein: recombinant; tags: N-terminal GST; dsDNA, one strand shown
T6 sequence: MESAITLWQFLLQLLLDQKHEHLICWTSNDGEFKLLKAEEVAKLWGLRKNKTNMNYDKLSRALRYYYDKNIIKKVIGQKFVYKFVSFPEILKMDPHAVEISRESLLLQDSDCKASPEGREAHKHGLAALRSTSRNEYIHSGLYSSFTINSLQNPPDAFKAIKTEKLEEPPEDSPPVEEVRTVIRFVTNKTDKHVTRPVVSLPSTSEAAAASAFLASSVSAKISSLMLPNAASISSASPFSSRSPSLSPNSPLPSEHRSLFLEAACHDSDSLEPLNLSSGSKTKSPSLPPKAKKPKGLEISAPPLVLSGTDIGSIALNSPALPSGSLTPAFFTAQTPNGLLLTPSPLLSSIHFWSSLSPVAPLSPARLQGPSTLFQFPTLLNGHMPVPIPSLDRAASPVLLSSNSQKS
Summary of the method: as §1

[10] = target: T7, FEV (Homo sapiens, UniProt Q99581 1-238); settings: protein: recombinant; tags: N-terminal GST; dsDNA, one strand shown
T7 sequence: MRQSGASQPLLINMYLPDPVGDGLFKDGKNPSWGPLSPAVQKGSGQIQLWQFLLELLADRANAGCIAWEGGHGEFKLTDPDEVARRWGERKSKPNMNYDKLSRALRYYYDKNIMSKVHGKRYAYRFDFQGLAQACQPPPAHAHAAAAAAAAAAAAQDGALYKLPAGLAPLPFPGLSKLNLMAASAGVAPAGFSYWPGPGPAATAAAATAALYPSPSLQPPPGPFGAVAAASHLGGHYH
Summary of the method: as §1

[11] = target: ETV5 (Homo sapiens, UniProt P41161 1-510); settings: protein: recombinant; tags: N-terminal GST; dsDNA, one strand shown
Sequence of ETV5 (P41161 whole entry): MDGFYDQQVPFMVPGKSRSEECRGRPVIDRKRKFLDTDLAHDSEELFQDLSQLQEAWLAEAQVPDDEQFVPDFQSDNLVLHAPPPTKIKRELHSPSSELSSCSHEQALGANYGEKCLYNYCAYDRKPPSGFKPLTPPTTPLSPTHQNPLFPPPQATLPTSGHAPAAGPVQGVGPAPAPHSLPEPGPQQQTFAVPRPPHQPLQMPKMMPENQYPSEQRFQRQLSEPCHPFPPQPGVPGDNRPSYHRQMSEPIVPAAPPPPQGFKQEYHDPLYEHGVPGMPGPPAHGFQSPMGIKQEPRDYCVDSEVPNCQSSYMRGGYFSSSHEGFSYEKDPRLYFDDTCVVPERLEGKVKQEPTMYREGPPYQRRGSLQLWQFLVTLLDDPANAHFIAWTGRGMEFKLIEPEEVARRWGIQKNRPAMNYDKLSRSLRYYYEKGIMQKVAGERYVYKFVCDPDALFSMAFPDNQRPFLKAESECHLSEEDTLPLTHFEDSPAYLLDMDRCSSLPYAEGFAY
Summary of the method: as §1

[12] = target: HSF1 (Homo sapiens, UniProt Q00613 1-529); settings: protein: recombinant; tags: N-terminal GST; chain copies: 3; dsDNA, one strand shown
Sequence of HSF1 (Q00613 whole entry): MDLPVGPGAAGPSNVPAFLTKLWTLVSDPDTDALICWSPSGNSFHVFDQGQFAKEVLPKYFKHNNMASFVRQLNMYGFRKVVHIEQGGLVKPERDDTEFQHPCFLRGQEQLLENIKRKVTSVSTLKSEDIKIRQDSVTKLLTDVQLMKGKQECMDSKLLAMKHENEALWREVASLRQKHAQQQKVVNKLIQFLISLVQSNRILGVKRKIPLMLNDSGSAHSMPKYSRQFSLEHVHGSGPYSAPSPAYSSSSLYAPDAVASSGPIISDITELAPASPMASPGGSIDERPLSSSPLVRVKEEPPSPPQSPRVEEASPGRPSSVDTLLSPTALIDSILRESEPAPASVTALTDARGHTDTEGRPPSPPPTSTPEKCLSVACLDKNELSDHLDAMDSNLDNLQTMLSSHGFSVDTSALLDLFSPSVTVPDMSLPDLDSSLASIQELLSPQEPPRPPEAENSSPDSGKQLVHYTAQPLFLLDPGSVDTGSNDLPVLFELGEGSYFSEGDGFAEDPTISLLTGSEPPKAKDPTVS
Summary of the method: as §1

[13] = target: T8, SPIC (Homo sapiens, UniProt Q8N5J4 1-248); settings: protein: recombinant; tags: N-terminal GST; dsDNA, one strand shown
T8 sequence: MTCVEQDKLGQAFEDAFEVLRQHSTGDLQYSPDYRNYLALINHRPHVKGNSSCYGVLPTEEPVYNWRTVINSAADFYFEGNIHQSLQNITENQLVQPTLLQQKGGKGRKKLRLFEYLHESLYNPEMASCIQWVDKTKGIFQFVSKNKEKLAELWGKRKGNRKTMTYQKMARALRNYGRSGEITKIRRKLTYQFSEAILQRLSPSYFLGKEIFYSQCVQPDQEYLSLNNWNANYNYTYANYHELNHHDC
Summary of the method: as §1

[14] = target: ELF4 (Homo sapiens, UniProt Q99607 1-663); settings: protein: recombinant; tags: N-terminal GST; dsDNA, one strand shown
Sequence of ELF4 (Q99607 whole entry): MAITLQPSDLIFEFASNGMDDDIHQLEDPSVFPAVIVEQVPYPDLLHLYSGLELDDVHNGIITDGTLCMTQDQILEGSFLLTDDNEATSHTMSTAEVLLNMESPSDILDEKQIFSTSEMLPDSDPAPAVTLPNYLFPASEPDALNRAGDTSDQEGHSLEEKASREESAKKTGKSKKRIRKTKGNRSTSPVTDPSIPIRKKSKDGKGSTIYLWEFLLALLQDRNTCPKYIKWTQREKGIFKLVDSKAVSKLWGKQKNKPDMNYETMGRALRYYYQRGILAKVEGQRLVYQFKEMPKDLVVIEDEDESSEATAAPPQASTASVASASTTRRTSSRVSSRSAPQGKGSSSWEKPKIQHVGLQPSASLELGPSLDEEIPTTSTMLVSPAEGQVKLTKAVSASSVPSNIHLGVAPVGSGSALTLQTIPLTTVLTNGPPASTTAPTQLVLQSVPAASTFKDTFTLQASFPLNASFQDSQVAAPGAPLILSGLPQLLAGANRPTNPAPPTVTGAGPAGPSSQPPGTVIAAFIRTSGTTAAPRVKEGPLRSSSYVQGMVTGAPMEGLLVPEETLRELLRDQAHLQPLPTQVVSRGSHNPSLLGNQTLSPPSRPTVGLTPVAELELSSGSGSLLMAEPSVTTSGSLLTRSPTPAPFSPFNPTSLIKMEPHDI
Summary of the method: as §1

[15] = target: T9, ELK4 (Homo sapiens, UniProt P28324-2 1-405); settings: protein: recombinant; tags: N-terminal GST; dsDNA, one strand shown
T9 sequence: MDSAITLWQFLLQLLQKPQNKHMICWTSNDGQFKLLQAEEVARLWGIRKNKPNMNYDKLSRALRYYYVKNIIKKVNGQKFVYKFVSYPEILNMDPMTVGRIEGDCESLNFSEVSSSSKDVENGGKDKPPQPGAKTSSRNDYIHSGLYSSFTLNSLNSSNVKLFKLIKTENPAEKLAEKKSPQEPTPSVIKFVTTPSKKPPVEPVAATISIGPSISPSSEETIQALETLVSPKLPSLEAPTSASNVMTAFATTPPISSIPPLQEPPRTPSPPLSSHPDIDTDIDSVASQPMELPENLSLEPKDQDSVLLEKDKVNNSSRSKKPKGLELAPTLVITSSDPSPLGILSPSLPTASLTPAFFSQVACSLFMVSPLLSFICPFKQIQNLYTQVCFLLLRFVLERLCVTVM
Summary of the method: as §1

[16] = target: T10, ETV2 (Homo sapiens, UniProt O00321 1-342); settings: protein: recombinant; tags: N-terminal GST; dsDNA, one strand shown
T10 sequence: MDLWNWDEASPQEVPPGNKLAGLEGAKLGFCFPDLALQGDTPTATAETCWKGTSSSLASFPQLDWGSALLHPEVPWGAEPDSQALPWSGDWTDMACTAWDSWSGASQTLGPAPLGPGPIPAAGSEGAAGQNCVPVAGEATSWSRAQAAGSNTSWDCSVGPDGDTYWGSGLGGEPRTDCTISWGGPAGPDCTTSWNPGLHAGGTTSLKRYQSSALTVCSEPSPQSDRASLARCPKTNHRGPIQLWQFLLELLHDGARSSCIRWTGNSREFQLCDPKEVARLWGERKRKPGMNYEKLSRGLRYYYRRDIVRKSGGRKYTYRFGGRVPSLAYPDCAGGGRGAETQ
Summary of the method: as §1

[17] = target: T11, ELF3 (Homo sapiens, UniProt P78545 1-371); settings: protein: recombinant; tags: N-terminal GST; dsDNA, one strand shown
T11 sequence: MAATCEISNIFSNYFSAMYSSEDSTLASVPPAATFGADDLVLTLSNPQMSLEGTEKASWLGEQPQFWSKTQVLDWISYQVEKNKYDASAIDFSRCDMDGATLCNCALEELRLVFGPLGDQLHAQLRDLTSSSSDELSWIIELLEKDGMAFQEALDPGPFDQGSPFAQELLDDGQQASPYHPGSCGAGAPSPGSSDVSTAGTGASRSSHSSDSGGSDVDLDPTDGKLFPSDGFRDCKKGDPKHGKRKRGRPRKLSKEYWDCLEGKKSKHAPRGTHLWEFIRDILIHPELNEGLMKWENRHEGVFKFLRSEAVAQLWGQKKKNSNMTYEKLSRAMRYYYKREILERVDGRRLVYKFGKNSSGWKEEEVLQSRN
Summary of the method: as §1

[18] = target: CRX (Homo sapiens, UniProt O43186 1-299); settings: protein: recombinant; tags: N-terminal GST; dsDNA, one strand shown
Sequence of CRX (O43186 whole entry): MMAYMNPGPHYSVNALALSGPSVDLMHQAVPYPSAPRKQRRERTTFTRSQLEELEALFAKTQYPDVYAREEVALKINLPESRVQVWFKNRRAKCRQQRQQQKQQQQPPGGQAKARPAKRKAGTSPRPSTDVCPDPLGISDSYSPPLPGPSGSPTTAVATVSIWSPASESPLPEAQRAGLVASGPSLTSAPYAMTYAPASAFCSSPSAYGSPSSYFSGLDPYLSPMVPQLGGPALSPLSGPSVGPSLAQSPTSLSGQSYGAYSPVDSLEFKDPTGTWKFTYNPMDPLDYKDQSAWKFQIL
Summary of the method: as §1

[19] = target: ETV1 (Homo sapiens, UniProt P50549 1-477); settings: protein: recombinant; tags: N-terminal GST; dsDNA, one strand shown
Sequence of ETV1 (P50549 whole entry): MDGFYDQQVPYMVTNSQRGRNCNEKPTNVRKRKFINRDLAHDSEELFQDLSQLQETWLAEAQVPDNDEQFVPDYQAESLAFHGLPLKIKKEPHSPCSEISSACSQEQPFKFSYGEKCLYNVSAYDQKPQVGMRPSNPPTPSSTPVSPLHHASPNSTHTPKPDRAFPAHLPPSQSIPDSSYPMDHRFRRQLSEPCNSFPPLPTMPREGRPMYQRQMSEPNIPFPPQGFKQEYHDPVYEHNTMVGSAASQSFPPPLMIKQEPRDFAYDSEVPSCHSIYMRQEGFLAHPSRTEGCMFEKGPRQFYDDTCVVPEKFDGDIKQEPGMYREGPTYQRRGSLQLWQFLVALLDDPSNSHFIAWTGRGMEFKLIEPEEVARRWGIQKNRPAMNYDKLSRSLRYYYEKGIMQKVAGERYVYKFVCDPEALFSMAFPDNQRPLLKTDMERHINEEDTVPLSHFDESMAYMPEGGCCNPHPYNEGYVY
Summary of the method: as §1

GTTACT
binding signal [1]: 1.25 fold enrichment (6-mer frequency, TF over GST control)
binding signal [2]: 1.28 fold enrichment (6-mer frequency, TF over GST control)
binding signal [3]: 1.13 fold enrichment (6-mer frequency, TF over GST control)
binding signal [4]: 1.33 fold enrichment (6-mer frequency, TF over GST control)
binding signal [5]: 1.22 fold enrichment (6-mer frequency, TF over GST control)
binding signal [6]: 1.37 fold enrichment (6-mer frequency, TF over GST control)
binding signal [7]: 1.3 fold enrichment (6-mer frequency, TF over GST control)
binding signal [8]: 1.23 fold enrichment (6-mer frequency, TF over GST control)
binding signal [9]: 1.31 fold enrichment (6-mer frequency, TF over GST control)
binding signal [10]: 1.17 fold enrichment (6-mer frequency, TF over GST control)
binding signal [11]: 1.28 fold enrichment (6-mer frequency, TF over GST control)
binding signal [12]: 1.03 fold enrichment (6-mer frequency, TF over GST control)
binding signal [13]: 1.31 fold enrichment (6-mer frequency, TF over GST control)
binding signal [14]: 1.18 fold enrichment (6-mer frequency, TF over GST control)
binding signal [15]: 1.09 fold enrichment (6-mer frequency, TF over GST control)
binding signal [16]: 1.19 fold enrichment (6-mer frequency, TF over GST control)
binding signal [17]: 1.4 fold enrichment (6-mer frequency, TF over GST control)
binding signal [18]: 1.03 fold enrichment (6-mer frequency, TF over GST control)
binding signal [19]: 1.17 fold enrichment (6-mer frequency, TF over GST control)
